# From PubChem BioAssay (NCATS)
# Inconclusive results are not listed. A call without a number means that no potency is given here. Values without a mark were called inactive. Active and inactive are the calls of the source. The call rests on the fitted dose curve.
# How the values were obtained:
# [1] = Primary qHTS for inhibitors of SARS-S pseudo-typed particle cell entry (AID 1479145); details: SARS-S pseudotyped particle cell entry, luciferase reporter; series mostly up to 57.1 µM; further: nearly all actives have a fitted effect of over 45% in size; further: potency means the concentration at half of the fitted maximal effect
# [2] = Primary qHTS for Huh7 cytotoxicity: counterscreen for inhibitors of MERS-S pseudotyped particle cell entry (AID 1479147); details: cell viability read-out; series mostly up to 57.1 µM; further: potency means the concentration at half of the fitted maximal effect
# [3] = Primary qHTS for inhibitors of MERS-S pseudo-typed particle cell entry (AID 1479149); details: MERS-S pseudotyped particle entry, luciferase; series mostly up to 57.1 µM; further: nearly all actives have a fitted effect of over 60% in size
# [4] = Primary qHTS for Vero E6 cytotoxicity: counterscreen for inhibitors of SARS-S pseudo-typed particle cell entry (AID 1479150); details: cell viability; series mostly up to 57.1 µM; further: potency means the concentration at half of the fitted maximal effect
smiles,measurement,setting,value
CN1CCC[C@@H]1c1cccnc1,Potency,[1],inactive
same,Potency,[2],inactive
same,Potency,[3],inactive
same,Potency,[4],inactive
C#CCN[C@@H]1CCc2ccccc21,Potency,[1],inactive
same,Potency,[2],inactive
same,Potency,[3],inactive
same,Potency,[4],inactive
Cc1ccc(C(=O)C(=O)O)cc1C,Potency,[1],inactive
same,Potency,[2],inactive
same,Potency,[3],inactive
same,Potency,[4],inactive
C[C@]12CCC(=O)C=C1CC[C@@H]1[C@@H]2[C@@H](O)C[C@@]2(C)[C@H]1CC[C@]2(O)C(=O)COC(=O)CCC(=O)O,Potency,[1],inactive
same,Potency,[2],inactive
same,Potency,[3],inactive
same,Potency,[4],inactive
CC[C@H](C)[C@H](N)C(=O)O,Potency,[1],inactive
same,Potency,[2],inactive
same,Potency,[3],inactive
same,Potency,[4],inactive
Nc1nc2ccc(OC(F)(F)F)cc2s1,Potency,[1],inactive
same,Potency,[2],inactive
same,Potency,[3],inactive
same,Potency,[4],inactive
C/C(=N\O)[C@@H](C)NCC(C)(C)CN[C@H](C)/C(C)=N/O,Potency,[1],inactive
same,Potency,[2],inactive
same,Potency,[3],inactive
same,Potency,[4],inactive
CC(C)c1ccc2oc3nc(N)c(C(=O)O)cc3c(=O)c2c1,Potency,[1],inactive
same,Potency,[2],10 µM (active)
same,Potency,[3],inactive
same,Potency,[4],7.94 µM (active)
NC(=O)N1c2ccccc2C=Cc2ccccc21,Potency,[1],inactive
same,Potency,[2],inactive
same,Potency,[3],inactive
same,Potency,[4],inactive
O=C1O[C@H](CO)[C@@H](O)[C@H](O)[C@H]1O,Potency,[1],inactive
same,Potency,[2],inactive
same,Potency,[3],inactive
same,Potency,[4],inactive
Nc1ccc(S(=O)(=O)Nc2ccccn2)cc1,Potency,[1],inactive
same,Potency,[2],inactive
same,Potency,[3],inactive
same,Potency,[4],inactive
CC[N+](CC)(CCNC(=O)C(=O)NCC[N+](CC)(CC)Cc1ccccc1Cl)Cc1ccccc1Cl,Potency,[1],inactive
same,Potency,[2],inactive
same,Potency,[3],inactive
same,Potency,[4],inactive
CC(C(=O)O)c1ccc2c(c1)[nH]c1ccc(Cl)cc12 (stereo unspecified),Potency,[1],inactive
same,Potency,[2],inactive
same,Potency,[3],inactive
same,Potency,[4],inactive
CCCCC(=O)OCC(=O)[C@H]1[C@H](C)C[C@H]2[C@@H]3C[C@H](F)C4=CC(=O)C=C[C@]4(C)[C@@]3(F)[C@@H](O)C[C@@]21C,Potency,[1],inactive
same,Potency,[2],inactive
same,Potency,[3],inactive
same,Potency,[4],inactive
CCCCCCCCCCCCCCCCCC(=O)O,Potency,[1],inactive
same,Potency,[2],inactive
same,Potency,[3],inactive
same,Potency,[4],inactive
NC(=O)c1ccc([N+](=O)[O-])cc1Cl,Potency,[1],inactive
same,Potency,[2],inactive
same,Potency,[3],inactive
same,Potency,[4],inactive
C[N+](C)(CCOc1ccccc1)Cc1cccs1,Potency,[1],inactive
same,Potency,[2],inactive
same,Potency,[3],inactive
same,Potency,[4],inactive
CC1(C)O[C@@H]2C[C@H]3[C@@H]4CCC5=CC(=O)C=C[C@]5(C)[C@@]4(F)[C@@H](O)C[C@]3(C)[C@]2(C(=O)CO)O1,Potency,[1],inactive
same,Potency,[2],inactive
same,Potency,[3],inactive
same,Potency,[4],inactive
CCN1CCN(C(=O)N[C@@H](C(=O)N[C@@H]2C(=O)N3[C@@H]2SC(C)(C)[C@H]3C(=O)O)c2ccccc2)C(=O)C1=O,Potency,[1],inactive
same,Potency,[2],inactive
same,Potency,[3],inactive
same,Potency,[4],inactive
CC(CC(C#N)(c1ccccc1)C(C)C)N(C)C (stereo unspecified),Potency,[1],inactive
same,Potency,[2],inactive
same,Potency,[3],inactive
same,Potency,[4],inactive
C[C@]12C=CC(=O)C=C1[C@@H](F)C[C@@H]1[C@@H]2[C@@H](O)C[C@@]2(C)[C@H]1CC[C@]2(O)C(=O)CO,Potency,[1],inactive
same,Potency,[2],inactive
same,Potency,[3],inactive
same,Potency,[4],inactive
Clc1ccc2nsnc2c1NC1=NCCN1,Potency,[1],inactive
same,Potency,[2],inactive
same,Potency,[3],inactive
same,Potency,[4],inactive
COC(=O)/C=C\C(=O)OC,Potency,[1],inactive
same,Potency,[2],inactive
same,Potency,[3],inactive
same,Potency,[4],inactive
CC(C)(C)NCC(O)COc1cccc2c1C[C@H](O)[C@H](O)C2 (stereo partly specified),Potency,[1],inactive
same,Potency,[2],inactive
same,Potency,[3],inactive
same,Potency,[4],inactive
CN(C)C(=O)COC(=O)Cc1ccc(OC(=O)c2ccc(N=C(N)N)cc2)cc1,Potency,[1],inactive
same,Potency,[2],inactive
same,Potency,[3],inactive
same,Potency,[4],inactive
CCCN1CCCC[C@H]1C(=O)Nc1c(C)cccc1C,Potency,[1],inactive
same,Potency,[2],inactive
same,Potency,[3],inactive
same,Potency,[4],inactive
Cc1oc(=O)oc1COC(=O)[C@@H]1N2C(=O)[C@@H](NC(=O)[C@H](N)c3ccccc3)[C@H]2SC1(C)C,Potency,[1],inactive
same,Potency,[2],inactive
same,Potency,[3],inactive
same,Potency,[4],inactive
C=CC(N)CCC(=O)O (stereo unspecified),Potency,[1],inactive
same,Potency,[2],inactive
same,Potency,[3],inactive
same,Potency,[4],inactive
CCCCCCCCCCCCSCCOCCO,Potency,[1],inactive
same,Potency,[2],inactive
same,Potency,[3],inactive
same,Potency,[4],inactive
N[C@@H](CCC(=O)N[C@@H](CS)C(=O)NCC(=O)O)C(=O)O,Potency,[1],inactive
same,Potency,[2],inactive
same,Potency,[3],inactive
same,Potency,[4],inactive
C/C(=C(\CCO)SS/C(CCO)=C(\C)N(C=O)Cc1cnc(C)nc1N)N(C=O)Cc1cnc(C)nc1N,Potency,[1],inactive
same,Potency,[2],inactive
same,Potency,[3],inactive
same,Potency,[4],inactive
C[C@](N)(Cc1ccc(O)cc1)C(=O)O,"activity change, negative = inhibition",[1],-0.396% [at 5.34 µM]
same,outcome,[2],inactive [at 5.34 µM]
same,outcome,[3],inactive [at 5.34 µM]
same,"activity change, negative = cytotoxicity",[4],-24.5% [at 5.34 µM]
CCCCCCCCCCCCCCCCO,Potency,[1],inactive
same,Potency,[2],inactive
same,Potency,[3],inactive
same,Potency,[4],inactive
Cc1cccc(C)c1NC(=O)c1cc(S(N)(=O)=O)c(Cl)cc1O,Potency,[1],inactive
same,Potency,[2],inactive
same,Potency,[3],inactive
same,Potency,[4],inactive
CCCCCCCCCCC[C@@H](C[C@@H]1OC(=O)[C@H]1CCCCCC)OC(=O)[C@H](CC(C)C)NC=O,Potency,[1],inactive
same,Potency,[2],inactive
same,Potency,[3],inactive
same,Potency,[4],inactive
CC(=O)N(c1onc(C)c1C)S(=O)(=O)c1ccc(N)cc1,Potency,[1],inactive
same,Potency,[2],inactive
same,Potency,[3],inactive
same,Potency,[4],inactive
CCn1nc(C(=O)O)c(=O)c2cc3c(cc21)OCO3,Potency,[1],inactive
same,Potency,[2],inactive
same,Potency,[3],inactive
same,Potency,[4],inactive
CCC1=C(C)CN(C(=O)NCCc2ccc(S(=O)(=O)NC(=O)NC3CCC(C)CC3)cc2)C1=O (stereo unspecified),Potency,[1],inactive
same,Potency,[2],inactive
same,Potency,[3],inactive
same,Potency,[4],inactive
NS(=O)(=O)c1cc2c(cc1Cl)NC(C(Cl)Cl)NS2(=O)=O (stereo unspecified),Potency,[1],inactive
same,Potency,[2],inactive
same,Potency,[3],inactive
same,Potency,[4],inactive
CCN(CC)CCNC(=O)c1ccc(N)cc1,Potency,[1],inactive
same,Potency,[2],inactive
same,Potency,[3],inactive
same,Potency,[4],inactive
CCOC(=O)[C@H](CCc1ccccc1)N[C@@H](C)C(=O)N1CCC[C@H]1C(=O)O,Potency,[1],inactive
same,Potency,[2],inactive
same,Potency,[3],inactive
same,Potency,[4],inactive
CC(=O)[C@@]1(O)CC[C@H]2[C@@H]3C[C@H](C)C4=CC(=O)C=C[C@]4(C)[C@@]3(F)[C@@H](O)C[C@@]21C,Potency,[1],inactive
same,Potency,[2],inactive
same,Potency,[3],inactive
same,Potency,[4],inactive
CC(CN(C)C)C(C)(O)Cc1ccc(Cl)cc1 (stereo unspecified),Potency,[1],inactive
same,Potency,[2],inactive
same,Potency,[3],inactive
same,Potency,[4],inactive
COc1cc(/C=C/C(=O)O[C@H]2CC[C@]34C[C@]35CC[C@]3(C)[C@@H]([C@H](C)CCC=C(C)C)CC[C@@]3(C)[C@@H]5CC[C@H]4C2(C)C)ccc1O,Potency,[1],inactive
same,Potency,[2],inactive
same,Potency,[3],inactive
same,Potency,[4],inactive
CS(=O)(=O)c1ccc([C@@H](O)[C@@H](CO)NC(=O)C(Cl)Cl)cc1,Potency,[1],inactive
same,Potency,[2],inactive
same,Potency,[3],inactive
same,Potency,[4],inactive
CC(=O)CC(c1ccccc1)c1c(O)c2ccccc2oc1=O (stereo unspecified),Potency,[1],inactive
same,Potency,[2],inactive
same,Potency,[3],inactive
same,Potency,[4],inactive
OC[C@@H](O)[C@@H](O[C@@H]1O[C@H](CO)[C@H](O)[C@H](O)[C@H]1O)[C@H](O)[C@@H](O)CO,Potency,[1],inactive
same,Potency,[2],inactive
same,Potency,[3],inactive
same,Potency,[4],inactive
CC1(C)O[C@@H]2C[C@H]3[C@@H]4C[C@H](F)C5=CC(=O)C=C[C@]5(C)[C@@]4(F)[C@@H](O)C[C@]3(C)[C@]2(C(=O)CO)O1,Potency,[1],inactive
same,Potency,[2],inactive
same,Potency,[3],inactive
same,Potency,[4],inactive
Nc1cc(C(Cl)=C(Cl)Cl)c(S(N)(=O)=O)cc1S(N)(=O)=O,Potency,[1],inactive
same,Potency,[2],inactive
same,Potency,[4],inactive
O=C(O)CCCC[C@@H]1SC[C@@H]2NC(=O)N[C@@H]21,Potency,[1],inactive
same,Potency,[2],inactive
same,Potency,[4],inactive
O=C(CO)[C@@H](O)[C@H](O)[C@@H](O)CO,Potency,[1],inactive
same,Potency,[2],inactive
same,Potency,[3],inactive
same,Potency,[4],inactive
O=C(O)c1ccccc1Nc1cccc(C(F)(F)F)c1,Potency,[1],inactive
same,Potency,[2],inactive
same,Potency,[3],inactive
same,Potency,[4],inactive
CCOC(=O)O[C@]1(C(=O)OCCl)CC[C@H]2[C@@H]3CCC4=CC(=O)C=C[C@]4(C)[C@H]3[C@@H](O)C[C@@]21C,Potency,[1],inactive
same,Potency,[2],inactive
same,Potency,[3],inactive
same,Potency,[4],inactive
Cc1c(C(C)C)c(=O)n(-c2ccccc2)n1C,Potency,[1],inactive
same,Potency,[2],inactive
same,Potency,[3],inactive
same,Potency,[4],inactive
COC(=O)N/N=C/c1c[n+]([O-])c2ccccc2[n+]1[O-],Potency,[1],inactive
same,Potency,[2],inactive
same,Potency,[3],inactive
same,Potency,[4],inactive
CO/N=C(\C(=O)N[C@@H]1C(=O)N2C(C(=O)O)=C(C[N+]3(C)CCCC3)CS[C@H]12)c1csc(N)n1,Potency,[1],inactive
same,Potency,[2],inactive
same,Potency,[3],inactive
same,Potency,[4],inactive
CC(=O)O[C@@H]1CC2C3CCc4cc(OC(=O)c5ccccc5)ccc4C3CCC2(C)[C@H]1OC(C)=O (stereo partly specified),Potency,[1],inactive
same,Potency,[2],inactive
same,Potency,[3],inactive
same,Potency,[4],inactive
O=C(O)CSCC(=O)NC1CCSC1=O (stereo unspecified),Potency,[1],inactive
same,Potency,[2],inactive
same,Potency,[3],inactive
same,Potency,[4],inactive
CCN1CCCC1CNC(=O)c1cc(S(=O)(=O)CC)c(N)cc1OC (stereo unspecified),Potency,[1],inactive
same,Potency,[2],inactive
same,Potency,[3],inactive
same,Potency,[4],inactive
Cc1onc(-c2ccccc2)c1-c1ccc(S(N)(=O)=O)cc1,Potency,[1],inactive
same,Potency,[2],inactive
same,Potency,[3],inactive
same,Potency,[4],inactive
c1ccc2c(CC3=NCCN3)cccc2c1,Potency,[1],inactive
same,Potency,[2],inactive
same,Potency,[3],inactive
same,Potency,[4],inactive
NS(=O)(=O)c1ccc(Cl)c(S(N)(=O)=O)c1,Potency,[1],inactive
same,Potency,[2],inactive
same,Potency,[3],inactive
same,Potency,[4],inactive
N#C[C@H]1C[C@H]2C[C@@H]2N1C(=O)[C@@H](N)C12CC3CC(CC(O)(C3)C1)C2,Potency,[1],inactive
same,Potency,[2],inactive
same,Potency,[3],inactive
same,Potency,[4],inactive
CC(C)(C)NC[C@H](O)COc1nsnc1N1CCOCC1,Potency,[1],inactive
same,Potency,[2],inactive
same,Potency,[3],inactive
same,Potency,[4],inactive
CN[C@@H]1CCc2[nH]c3ccc(C(N)=O)cc3c2C1,Potency,[1],inactive
same,Potency,[2],inactive
same,Potency,[3],inactive
same,Potency,[4],inactive
COc1ccc(NS(=O)(=O)c2ccc(N)cc2)nn1,Potency,[1],inactive
same,Potency,[2],inactive
same,Potency,[3],inactive
same,Potency,[4],inactive
CC(=O)Nc1ccc(C(=O)O)cc1,Potency,[1],inactive
same,Potency,[2],inactive
same,Potency,[4],inactive
S=P(N1CC1)(N1CC1)N1CC1,outcome,[1],inactive [at 0.573 µM]
same,"activity change, negative = cytotoxicity",[2],-8.32% [at 0.573 µM]
same,"activity change, negative = inhibition",[3],3.72% [at 0.573 µM]
same,"activity change, negative = cytotoxicity",[4],-9.38% [at 0.573 µM]
COc1ccc(C2CNC(=O)C2)cc1OC1CCCC1 (stereo unspecified),Potency,[1],inactive
same,Potency,[2],inactive
same,Potency,[3],inactive
same,Potency,[4],inactive
Nc1nc(Cl)nc2c1ncn2[C@@H]1O[C@H](CO)[C@@H](O)[C@@H]1F,Potency,[1],20 µM (active)
same,Potency,[2],inactive
same,Potency,[4],inactive
